B1: PhoQ; a variant is named by its letters at X, in order, P23837 (parent)
chain: MKKLLRLFFPLSLRVRFLLATAAVVLVLSLAYGMVALIGYSVSFDKTTFRLLRGESNLFYTLAKWENNKLHVELPENIDKQSPTMTLIYDENGQLLWAQRDVPWLMKMIQPDWLKSNGFHEIEADVNDTSLLLSGDHSIQQQLQEVREDDDDAEMTHSVAVNVYPATSRMPKLTIVVVDTIPVELKSSYMVWSWFIYVLSANLLLVIPLLWVAAWWSLRPIEALAKEVRELEEHNRELLNPATTRELTSLVRNLNRLLKSERERYDKYRTTLTDLTHSLKTPLXXLQXXLRSLRSEKMSVSDAEPVMLEQISRISQQIGYYLHRASMRGGTLLSRELHPVAPLLDNLTSALNKVYQRKGVNISLDISPEISFVGEQNDFVEVMGNVLDNACKYCLEFVEISARQTDEHLYIVVEDDGPGIPLSKREVIFDRGQRVDTLRPGQGVGLAVAREITEQYEGKIVAGESMLGGARMEVIFGRQHSAPKDE

These results are taken from a collection of fitness landscapes (doi:10.1126/science.1257360).

The full ranking holds about 140,000 sequences; the median of “enrichment ratio after two sorts for PhoP signalling” is about 0, and the highest 2% start at about 11. For the sample, the highest values were picked, then their nearest neighbours and some sequences at random.

The variants in the assay derive from B1. The assay can be described thus: enrichment ratio after two sorts for PhoP signalling (ratio (wild type AVST 3.29)); higher = more functional. Conditions: with PhoP (E. coli).
Take WYLH: the enrichment ratio was no more than 0.25.
TLFF: the enrichment ratio was no more than 0.25.
As to AINV, the enrichment ratio was no more than 0.25.
In the case of SNRK it was no more than 0.25; in that of QKYP, no more than 0.25; in that of IVDD, no more than 0.25.
In the case of VLPC, the enrichment ratio is no more than 0.25.
On to HDDH, for which the enrichment ratio was no more than 0.25.
Regarding WDDD, the enrichment ratio was no more than 0.25.
SRSC: the enrichment ratio was no more than 0.25.
To CMSC belongs 39.5; to MMSC, no more than 0.25; to SQSC, 11.7.
As to STSC, the enrichment ratio came out at 11.6.
Take SDSC: the enrichment ratio worked out at 2.35.
To YTSC belongs no more than 0.25.
Turning to TLSC, the enrichment ratio was 8.65.
With KQSC, the enrichment ratio is no more than 0.25.
In the case of FVKG, the enrichment ratio is no more than 0.25.
For PVCQ, the enrichment ratio was no more than 0.25.
On to MPMY, for which the enrichment ratio was no more than 0.25.
HPTD: the enrichment ratio was no more than 0.25.
On to MFHP, for which the enrichment ratio was no more than 0.25.
As for IYSH, the enrichment ratio is no more than 0.25.
To TGAT belongs 18.1; to TGNT, 15.8.
As to TGNY, the enrichment ratio turned out to be 16.9.
For TGAH, the enrichment ratio amounted to 9.14.
To AGAH belongs 11.2.
Take GGNT: the enrichment ratio is no more than 0.25.
RGNY: the enrichment ratio was no more than 0.25.
RGAT: the enrichment ratio was no more than 0.25.
To GGAT belongs no more than 0.25.
On to AKAH, for which the enrichment ratio stood at 4.55.
GGNY: the enrichment ratio was no more than 0.25.
On to RGNT, for which the enrichment ratio was no more than 0.25.
With IMPT, the enrichment ratio is no more than 0.25.
STPE: the enrichment ratio was no more than 0.25.
Consider SDDK, for which the enrichment ratio was no more than 0.25.
Turning to DTVG, the enrichment ratio was no more than 0.25.
In the case of MNVA, the enrichment ratio is no more than 0.25.
Turning to LNLH, the enrichment ratio was no more than 0.25.
For MLMR, the enrichment ratio was no more than 0.25.
With CQNY, the enrichment ratio is 12.1.
Take CQWS: the enrichment ratio was no more than 0.25.
To AGAT belongs 11.3; to AGKR, no more than 0.25; to CQVY, 5.8.
Take AGDT: the enrichment ratio was no more than 0.25.
In the case of IKGI it was no more than 0.25; in that of DLMM, no more than 0.25; in that of RFVW, no more than 0.25.
As for QQLG, the enrichment ratio stood at 2.01.
Consider TTCG, for which the enrichment ratio was 30.3.
As to YTCG, the enrichment ratio is no more than 0.25.
For the variant ITCT, the enrichment ratio is no more than 0.25.
On to LTCG, for which the enrichment ratio is no more than 0.25.
For the variant TTCT, the enrichment ratio stood at 12.8.
Turning to YTCV, the enrichment ratio was no more than 0.25.
On to ITCV, for which the enrichment ratio was no more than 0.25.
For the variant TTCV, the enrichment ratio is 17.3.
Consider YTCT, for which the enrichment ratio is no more than 0.25.
As for ITCS, the enrichment ratio was no more than 0.25.
With TTCS, the enrichment ratio was 18.7.
Turning to YTCS, the enrichment ratio was no more than 0.25.
As to ATPS, the enrichment ratio is no more than 0.25.
Turning to KDFS, the enrichment ratio was no more than 0.25.
Consider PMMQ, for which the enrichment ratio was no more than 0.25.
Consider YYTW, for which the enrichment ratio was no more than 0.25.
Regarding RVTP, the enrichment ratio is no more than 0.25.
As to FDKV, the enrichment ratio is no more than 0.25.
TTCE: the enrichment ratio worked out at 8.85.
Consider TTCI, for which the enrichment ratio is 15.8.
As for TTCK, the enrichment ratio came to 5.62.
As for LIVW, the enrichment ratio was no more than 0.25.
For GTSM, the enrichment ratio was 10.6.
In the case of ITSF it was no more than 0.25.
For AIMF, the enrichment ratio was determined as 0.847.
To ATHF belongs no more than 0.25; to YDSM, no more than 0.25.
As for CTSF, the enrichment ratio turned out to be 3.85.
For the variant ATSF, the enrichment ratio turned out to be 11.9.
With ATMF, the enrichment ratio was found to be 16.
As to ATSM, the enrichment ratio was found to be 16.9.
